# Tests used:
# Conditions in all cases: concentration: 1 μM, replicates: in singlicate; n = 1
# MEK5 = test system: T1, MEK5
# T1 construct: gene MAP2K5
# MEK6 = test system: T2, MEK6
# T2 construct: gene MAP2K6
# MELK = test system: MELK
# MERTK = test system: MERTK
# MET = test system: MET
# MINK = test system: T3, MINK
# T3 construct: gene MINK1
# MKK7 = test system: MKK7
# MKNK1 = test system: MKNK1
# MKNK2 = test system: MKNK2
# MLCK = test system: T4, MLCK
# T4 construct: gene MYLK3
# MLK1 = test system: T5, MLK1
# T5 construct: gene MAP3K9
# MLK2 = test system: MLK2
# MLK3 = test system: MLK3
# MRCKA = test system: MRCKA
# MRCKB = test system: T6, MRCKB
# T6 construct: gene CDC42BPB
# MST1R = test system: MST1R
# MST1 = test system: T7, MST1
# T7 construct: gene STK4
# MST2 = test system: T8, MST2
# T8 construct: gene STK3
# MST3 = test system: T9, MST3
# T9 construct: gene STK24
# MST4 = test system: MST4
# 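Further: KINOMEscan kinase panel screen.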
Compound,%Inh (MEK5) [%],%Inh (MEK6) [%],%Inh (MELK) [%],%Inh (MERTK) [%],%Inh (MET) [%],%Inh (MINK) [%],%Inh (MKK7) [%],%Inh (MKNK1) [%],%Inh (MKNK2) [%],%Inh (MLCK) [%],%Inh (MLK1) [%],%Inh (MLK2) [%],%Inh (MLK3) [%],%Inh (MRCKA) [%],%Inh (MRCKB) [%],%Inh (MST1R) [%],%Inh (MST1) [%],%Inh (MST2) [%],%Inh (MST3) [%],%Inh (MST4) [%]
O=c1[nH]cc(-c2ccc(N3CCOCC3)cc2)c2sc(-c3cn[nH]c3)cc12 [GSK2276055],8,29,17,7,0,26,0,0,9,19,0,0,0,0,0,31,0,32,29,0
Cc1ccc(C)c(NC(=O)NC2CCN(c3ccnc(Nc4ccc(F)cc4)n3)C2)c1 (stereo not shown) [GSK1379720],50,0,0,21,0,0,0,0,0,22,0,0,0,11,6,38,0,0,0,0
COCCOCCOc1cc2ncc3c4ccc(C#N)cc4[nH]c3c2cc1OC,100,0,54,0,10,90.9,0,95.4,99.7,95.8,22,0,53,12,24,0,12,76,0,0
O=C(O)C(F)(F)F.O=C(O)C(F)(F)F.O=c1[nH]ccc2nc(N[C@@H]3CCCNC3)nc(Nc3ccc(S(=O)(=O)N4CCOCC4)cc3)c12 [GSK2177277],100,86,100,100,90.2,98.1,81,7,59,90.8,96.4,83,98.4,35,80,57,99.3,41,97.5,98.9
Cc1ccc(S(=O)(=O)Nc2ccc(Nc3nccc(Nc4cccc5[nH]ncc45)n3)cc2)cc1 [GSK581271],69,0,0,9,0,0,0,0,1,0,0,0,0,7,0,35,46,0,11,0
CC(C)c1nc(-c2cccc(NS(=O)(=O)c3c(F)cccc3F)c2F)c(-c2ccnc(Nc3ccc(N4CCOCC4)nc3)n2)s1 [GSK2008607],99.9,59,81,79,85,60,0,12,96,0,96.3,100,92.7,0,0,82,55,0,63,39
CN1CCN(CCCNc2nccc(-c3c(-c4ccc(F)cc4)nn4cc(C(F)(F)F)ccc34)n2)CC1 [GW621581],25,0,0,26,0,17,0,0,1,4,0,22,0,0,0,8,11,0,19,0
CC(=O)Nc1nc2cnc(Nc3cc(NC(=O)c4cccc(C5(C#N)CC5)c4Cl)ccc3C)nc2s1,12,25,0,17,8,0,10,16,0,0,4,10,0,5,0,13,0,12,6,0
COc1cc(Nc2nccc(-c3c(-c4cccc(NC(=O)c5c(F)cccc5F)c4)nn4ccccc34)n2)cc(OC)c1OC [GSK323521],79,3,3,59,58,8,32,7,22,9,28,56,17,0,0,6,92.1,39,33,33
Cn1cc(-c2ccc3c(c2)CCN3C(=O)Cc2cccc(Cl)c2)c2c(N)ncnc21 [GSK2606590],99.8,0,0,79,45,0,28,21,23,6,70,77,73,0,0,38,97.2,0,17,19
Oc1cc(Nc2ccnc3cc(I)ccc23)ccc1F [GW552771],96.5,0,0,34,0,55,0,0,14,0,0,13,0,0,0,28,9,0,2,0
Cl.c1ccc(-c2ccc3c(Nc4ccc5[nH]ccc5c4)ccnc3c2)nc1 [GW440138],83,0,0,34,0,75,0,2,0,0,0,0,0,6,0,35,0,0,9,0
Cl.Cl.NCC(NC(=O)c1cc(-c2ccccc2)c(-c2ccnc3[nH]ccc23)s1)c1ccccc1 (stereo not shown) [GSK1321561],19,6,37,44,3,90.7,17,20,19,40,0,23,11,73,90.7,42,0,0,0,27
Cc1occc1-c1ncc(OC[C@@H](N)Cc2c[nH]c3ccccc23)cc1-c1ccc2[nH]nc(C)c2c1.O=C(O)C(F)(F)F [GSK682037],76,13,50,66,45,97.2,17,0,0,39,12,0,28,38,72,41,71,90,55,85
COc1cc(Nc2ncc3c(C)nc(-c4cc5ccccc5[nH]4)n3n2)cc(OC)c1OC [GW869516],78,0,49,56,0,1,0,0,0,36,93.8,89,87,4,7,0,0,29,0,0
COc1cc(Nc2nccc(N3CCC(NC(=O)c4cc5ccccc5s4)C3)n2)cc(OC)c1OC (stereo not shown) [GSK1379760],88,0,15,45,31,0,38,30,21,0,58,46,53,11,0,39,9,0,11,100
COc1ccc(CNC(=O)NC2CCN(c3ccnc(Nc4ccc(F)cc4)n3)CC2)cc1 [GSK1379788],9,0,0,0,0,0,0,2,0,0,0,0,0,19,0,35,3,0,0,0
COc1cccc(C(=O)Nc2cccc(Oc3ccc4nc(NC(=O)C5CC5)cn4n3)c2)c1,98.2,0,35,57,20,63,0,4,0,0,8,0,2,21,0,17,9,0,15,0
CC(C)(C)c1ccc2nccc(Nc3cccc(O)c3)c2c1 [GW856795],52,0,1,0,0,0,31,47,23,0,0,3,0,0,0,32,0,18,0,0
Clc1ccc(-c2nn3ncccc3c2-c2ccnc(Nc3ccc4c(c3)OCCO4)n2)cc1 [GW829116],33,20,0,0,0,23,0,0,0,0,0,16,0,34,0,0,0,9,0,0
